Eya2 phos inh = blocks the phosphatase activity of human Eya2 | O00167 | recombinant Eya2, OMFP fluorescence dephosphorylation (OMFP is methylfluorescein phosphate) | Potency, µM (doses to about 76.9 µM), for the others: at the highest dose activity, negative = inhibition, hits mostly inhibitors | 330,000 tested, 0.006% active | AID 488837; also: potency is read from the fitted curve at half-maximal effect
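Eya2 (0.2 uM) preincubated 10 min at ambient with compound, then OMFP substrate added at 50 uM; 10 min reaction in 50 mM HEPES pH 7.5, 50 mM NaCl, 5 uM MgCl2, 0.05% BSA, 1 mM DTT. Fluorescence read at Ex 485/Em 525 nm.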
Six1-Eya2 inh = inhibitors of human Six1/Eya2 interaction. Q15475+O00167. AlphaScreen GST-Six1/His-Eya2 binding, biochemical; stronger effect = lower value. activity change, % (concentration not given with the values). 360,000 tested, 0.56% active. AID 651725; in the data active = activity change below about -65%; inconclusive = mostly about -30% to -63%
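Six1/Eya2 binding was read as AlphaScreen signal after compounds were pinned into GST-Six1 plus His-tagged Eya2 (5X stock 250/500 nM) in pH 8.0 Tris/NaCl/TCEP buffer, beads added, then incubated 1 h, 37 C, dark.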
JMJD2E inh = inhibitors of human JMJD2E histone demethylase. 230,000 tested, 1.6% active. Potency, µM (series often up to 57.1 µM), without a hit: top-dose activity change, negative = inhibition, hits mostly inhibitors. JMJD2E catalytic domain, FDH-coupled NADH fluorescence (FDH is formaldehyde dehydrogenase). B2RXH2; active = well fitted inhibition curve with a large enough effect, not every such curve was filed as active; inconclusive = small, poorly fitted or top-dose-only effect, or another doubt; inactive = no such curve, though single readings can be large or run the other way;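 also: potency is read from the fitted curve at half-maximal effect; 0% = wells with enzyme and -100% = buffer wells without enzyme; nearly all actives have a fitted effect of over 50% in size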
Target sequence (B2RXH2 1-337 limits assumed): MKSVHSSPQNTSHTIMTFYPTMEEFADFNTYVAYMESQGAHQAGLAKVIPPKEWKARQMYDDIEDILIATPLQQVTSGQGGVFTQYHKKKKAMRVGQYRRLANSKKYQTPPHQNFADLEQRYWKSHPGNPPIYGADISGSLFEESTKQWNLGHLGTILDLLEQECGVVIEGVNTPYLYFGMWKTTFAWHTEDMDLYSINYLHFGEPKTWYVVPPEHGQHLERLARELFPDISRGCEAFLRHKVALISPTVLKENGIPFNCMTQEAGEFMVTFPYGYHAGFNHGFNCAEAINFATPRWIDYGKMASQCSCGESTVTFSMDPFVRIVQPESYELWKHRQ
Anesthetic bind = binds horse apoferritin like a general anesthetic. P02791. apoferritin/1-aminoanthracene competitive binding, fluorescence. Potency, µM (highest dose often 77.5 µM), without a hit: at the top dose activity change, negative = displacement, usual class: inhibitors. 350,000 tested, 0.074% active; also: potency is read from the fitted curve at half-maximal effect; nearly all actives have a fitted effect of over 20% in size
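Read-out: endpoint 1-AMA fluorescence, excitation 380 nm and emission 535 nm, after compounds sit 10 min at room temperature with 10 uM horse-spleen apoferritin in 50% saturated 1-AMA/PBS. Values come from four-parameter Hill fits.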
CtBP-E1A inh = blocks the CtBP interaction with E1A. AID 651724. activity change, % (test concentration not listed). AlphaScreen GST-E1A/His-CtBP binding, 1536-well; stronger effect = lower value. 340,000 tested, 0.49% active; in the data active = activity change below about -65%; inconclusive = mostly about -30% to -63%
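In 5 uL wells, 23 nL compound meets equimolar GST-E1A and His-CtBP (5X stock 125 nM each) for 2 h, 37 °C. Beads (5X, 50 ug/mL) then 1 h, 37 °C, dark.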
GALK inhibitor = galactokinase (human) inhibition; Potency, µM (top dose mostly 57.5 µM), for the others: top-dose activity change, negative = inhibition, actives largely listed as inhibitors; Purified GALK, Kinase-Glo residual ATP luminescence; 270,000 tested, 0.007% active; P51570; also: potency is read from the fitted curve at half-maximal effect
Target sequence (P51570 whole entry, looked up): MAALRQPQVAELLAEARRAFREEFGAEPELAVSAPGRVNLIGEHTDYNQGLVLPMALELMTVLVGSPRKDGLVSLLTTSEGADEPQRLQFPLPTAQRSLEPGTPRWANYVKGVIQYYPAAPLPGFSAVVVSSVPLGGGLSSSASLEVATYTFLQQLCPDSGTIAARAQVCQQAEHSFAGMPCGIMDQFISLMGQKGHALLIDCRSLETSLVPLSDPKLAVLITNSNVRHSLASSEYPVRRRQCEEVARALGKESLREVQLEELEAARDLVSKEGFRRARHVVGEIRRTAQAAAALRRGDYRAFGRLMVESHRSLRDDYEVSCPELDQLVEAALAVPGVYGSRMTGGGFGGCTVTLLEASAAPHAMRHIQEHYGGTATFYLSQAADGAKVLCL
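ATP-depletion format; final 35 uM ATP, 100 uM D-galactose, 5 nM enzyme; pH 8.0 HEPES/Mg2+ buffer; 60 min RT; luminescence read 10 min after detection reagent.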
Starred values were filed as active, the others as inactive; ! = not confirmed by another sample; [ ] = remark or other dose. The full list was thinned out, with hits kept by preference. Unless noted, calls follow the shape of the dose curve; as a rule, active = well fitted curve in the direction sought with a large enough effect; inconclusive = small, poorly fitted or top-dose-only effect, or another doubt; inactive = no such curve, though single readings can be large; an effect the other way counts as inactive or inconclusive. Unless noted, % is scaled to controls: 0 for no effect and ±100 for the full control effect.

CCOC(=O)c1cccc(NC(=O)NCc2ccc3c(c2)CCN3C(=O)c2ccccc2)c1 was read as Anesthetic bind 27%.
For COC(=O)C1=C(C(=O)OC)SC2(S1)C(C(=O)OC)=C(C(=O)OC)Sc1c2ssc1=O the results were Six1-Eya2 inh -91* and CtBP-E1A inh 6.
Nc1ccc(N)cc1 was read as Anesthetic bind -6%.
For CCOC(=O)c1cc(-c2ccccc2)n(CCCC(=O)Nc2ccc(C)c(C)c2)c1C the results were Anesthetic bind 43%.
O=C1NC(=O)C(=Cc2ccc(OCCOc3ccc([N+](=O)[O-])cc3)cc2)C(=O)N1 was read as Eya2 phos inh 5%, Six1-Eya2 inh -15, JMJD2E inh 28µM*, Anesthetic bind -24%, CtBP-E1A inh 4 and GALK inhibitor 9%.
Screening CCOC(=O)c1cccc(NC(=O)c2cnc(N3CCCCC3)c3ccccc23)c1 returned Anesthetic bind 230%.
For C[C@@H](NC(=O)[C@@H](N)Cc1ccc(O)cc1)C(=O)NCC(=O)N(C)[C@@H](Cc1ccccc1)C(=O)NCCO the results were Anesthetic bind -5%.
N#C/C(=C\c1ccc(O)c(O)c1)C(=O)NCCCNC(=O)/C(C#N)=C/c1ccc(O)c(O)c1 was read as Eya2 phos inh 2% and JMJD2E inh 3.5µM*.
Screening CC(=O)c1cccc(OCC(O)CN2CC=C(c3ccccc3)CC2)c1 (stereo not given) returned Eya2 phos inh 2%, Six1-Eya2 inh -2, JMJD2E inh 16µM*, Anesthetic bind -23%, CtBP-E1A inh 1 and GALK inhibitor 6%.
For CCCCCCCCc1ccc(O)cc1 the results were Eya2 phos inh 2%, Six1-Eya2 inh 1 and CtBP-E1A inh -2.
`COCCn1c(O)c(/C=N/NC(=O)CSC(=S)N2CCCC2)c(=O)[nH]c1=S` gave Eya2 phos inh 16%, Six1-Eya2 inh inconclusive and CtBP-E1A inh -76*.
CCCCn1c(O)c(/C=N/NC(=O)c2ccncc2)c(=O)[nH]c1=S was read as Eya2 phos inh 15%, Six1-Eya2 inh -85*, JMJD2E inh inconclusive, Anesthetic bind 8%, CtBP-E1A inh -29 and GALK inhibitor 6%.
`C[C@@H]1C[C@H](C)C[C@H](C)[C@@H](O)CC(=O)O[C@H]([C@H]2CCC[C@H]2C(=O)O)C/C=C/C=C(/C#N)[C@H](O)[C@@H](C)C1` gave Anesthetic bind -6%.
Screening CC(=O)Oc1ccc(Cl)c2cccnc12 returned JMJD2E inh 18µM* and Anesthetic bind -13%.
`COc1ccc2[nH]c3c(c2c1)CCN=C3C` gave Eya2 phos inh 1%, Six1-Eya2 inh -70*, JMJD2E inh inconclusive, Anesthetic bind 0%[29.3 µM] and CtBP-E1A inh inconclusive.
Screening O=C1NC(=O)C(=Cc2coc3ccc(O)cc3c2=O)C(=O)N1 returned Eya2 phos inh 32%, Six1-Eya2 inh 0, JMJD2E inh 18µM*, Anesthetic bind -9% and CtBP-E1A inh -3.
`Oc1cccc2cccnc12` gave Eya2 phos inh -16%, JMJD2E inh 11µM* and Anesthetic bind -6%.
For COc1cccc([C@@]2(O)CCCCC2CN(C)C)c1 (stereo not given in full) the results were Anesthetic bind -10%.
For CN[C@@H](C)[C@H](O)c1ccccc1 the results were JMJD2E inh 3.5µM*.
`COc1ccccc1CCNCc1ccc(OC)c(OC)c1OC` gave Eya2 phos inh -4%, Six1-Eya2 inh 4, JMJD2E inh 5.6µM*, Anesthetic bind -4%, CtBP-E1A inh -5 and GALK inhibitor 6%.
Screening Cc1c(N=Cc2c(O)n(C)c(=O)[nH]c2=O)c(=O)n(-c2ccccc2)n1C returned Eya2 phos inh 7%, Six1-Eya2 inh 5, JMJD2E inh -4%, Anesthetic bind -3% and GALK inhibitor 0%.
Screening c1ccc2c(c1)CN1CCCC1=N2 returned Eya2 phos inh 12%, Six1-Eya2 inh 3, JMJD2E inh -13%, Anesthetic bind inconclusive and CtBP-E1A inh -15.
For O=C(CCCN1CCC2(CC1)C(=O)N(Cc1cccc(F)c1)CN2c1ccccc1)c1ccc(F)cc1 the results were JMJD2E inh -2% and Anesthetic bind -21%.
CN1CC[C@@]2(C)c3cc(O)ccc3N(C)C2O1 (stereo not given in full) was read as Anesthetic bind -3%.
Screening C[C@]12CC[C@@H]3c4cc(O)c(O)cc4CC[C@H]3[C@@H]1CC[C@@H]2O returned Eya2 phos inh -23%, Six1-Eya2 inh -15, JMJD2E inh inconclusive, Anesthetic bind -7%, CtBP-E1A inh 0 and GALK inhibitor 2%.
For COc1ccc(OC)c(N2C(=O)/C(=C/c3ccco3)C(=O)NC2=S)c1 the results were Eya2 phos inh -23%, Six1-Eya2 inh -71*, Anesthetic bind -11%, CtBP-E1A inh -10 and GALK inhibitor -20%.
Screening CCCCC/C=C\C/C=C\C/C=C\C/C=C\CCCC(=O)NCC(=O)O returned Eya2 phos inh 4% and JMJD2E inh 22µM*!.
CCCCn1c(O)c(/C=N/N2CCOCC2)c(=O)[nH]c1=S was read as Eya2 phos inh -3%, Six1-Eya2 inh 7, JMJD2E inh -5%, Anesthetic bind -7% and GALK inhibitor -1%.
Screening Cn1c(O)c(/C=N/NC(=O)c2ccncc2)c(=O)n(C)c1=S returned Eya2 phos inh inconclusive, Six1-Eya2 inh -10, JMJD2E inh 32µM*, Anesthetic bind -3% and GALK inhibitor -2%.
Nc1ccc([As](=O)(O)O)cc1 was read as Eya2 phos inh 4%, Six1-Eya2 inh 4, JMJD2E inh 13µM*, Anesthetic bind 6%, CtBP-E1A inh 5 and GALK inhibitor 7%.
Screening O=C1NC(=S)N(c2ccc(F)cc2)C(=O)/C1=C/c1ccco1 returned Eya2 phos inh 8%, Anesthetic bind inconclusive and GALK inhibitor -27%.
Cc1[nH]ccc2c1[nH]c1cc(=O)ccc12 was read as Eya2 phos inh -9%, Six1-Eya2 inh -20, JMJD2E inh inconclusive, Anesthetic bind 125%, CtBP-E1A inh -12 and GALK inhibitor 6%.
Screening COc1cc([N+](=O)[O-])c2nc(C)ccc2c1[N+](=O)[O-] returned Six1-Eya2 inh -15 and CtBP-E1A inh 0.
